Compound activity: PubChem, National Center for Advancing Translational Sciences (NCATS)
This is one part of a sample in which hits are shown more often than they occur.
nsP2pro inh – Primary qHTS for inhibitors of NSP2Pro chikungunya virus (CHIKV); Polyprotein P1234 (Chikungunya virus (strain S27-African prototype)), Q8JUX6; FRET peptide cleavage, nsP2pro, fluorescence 1 h; Potency, µM (highest dose often 24.9 µM), inactives show at the top dose activity change, negative = inhibition, usual class: inhibitors; hit rate 1.1% among 31,000; calls by dose curve; further: nearly all actives have a fitted effect of over 60% in size
Target sequence (Q8JUX6 whole entry, looked up): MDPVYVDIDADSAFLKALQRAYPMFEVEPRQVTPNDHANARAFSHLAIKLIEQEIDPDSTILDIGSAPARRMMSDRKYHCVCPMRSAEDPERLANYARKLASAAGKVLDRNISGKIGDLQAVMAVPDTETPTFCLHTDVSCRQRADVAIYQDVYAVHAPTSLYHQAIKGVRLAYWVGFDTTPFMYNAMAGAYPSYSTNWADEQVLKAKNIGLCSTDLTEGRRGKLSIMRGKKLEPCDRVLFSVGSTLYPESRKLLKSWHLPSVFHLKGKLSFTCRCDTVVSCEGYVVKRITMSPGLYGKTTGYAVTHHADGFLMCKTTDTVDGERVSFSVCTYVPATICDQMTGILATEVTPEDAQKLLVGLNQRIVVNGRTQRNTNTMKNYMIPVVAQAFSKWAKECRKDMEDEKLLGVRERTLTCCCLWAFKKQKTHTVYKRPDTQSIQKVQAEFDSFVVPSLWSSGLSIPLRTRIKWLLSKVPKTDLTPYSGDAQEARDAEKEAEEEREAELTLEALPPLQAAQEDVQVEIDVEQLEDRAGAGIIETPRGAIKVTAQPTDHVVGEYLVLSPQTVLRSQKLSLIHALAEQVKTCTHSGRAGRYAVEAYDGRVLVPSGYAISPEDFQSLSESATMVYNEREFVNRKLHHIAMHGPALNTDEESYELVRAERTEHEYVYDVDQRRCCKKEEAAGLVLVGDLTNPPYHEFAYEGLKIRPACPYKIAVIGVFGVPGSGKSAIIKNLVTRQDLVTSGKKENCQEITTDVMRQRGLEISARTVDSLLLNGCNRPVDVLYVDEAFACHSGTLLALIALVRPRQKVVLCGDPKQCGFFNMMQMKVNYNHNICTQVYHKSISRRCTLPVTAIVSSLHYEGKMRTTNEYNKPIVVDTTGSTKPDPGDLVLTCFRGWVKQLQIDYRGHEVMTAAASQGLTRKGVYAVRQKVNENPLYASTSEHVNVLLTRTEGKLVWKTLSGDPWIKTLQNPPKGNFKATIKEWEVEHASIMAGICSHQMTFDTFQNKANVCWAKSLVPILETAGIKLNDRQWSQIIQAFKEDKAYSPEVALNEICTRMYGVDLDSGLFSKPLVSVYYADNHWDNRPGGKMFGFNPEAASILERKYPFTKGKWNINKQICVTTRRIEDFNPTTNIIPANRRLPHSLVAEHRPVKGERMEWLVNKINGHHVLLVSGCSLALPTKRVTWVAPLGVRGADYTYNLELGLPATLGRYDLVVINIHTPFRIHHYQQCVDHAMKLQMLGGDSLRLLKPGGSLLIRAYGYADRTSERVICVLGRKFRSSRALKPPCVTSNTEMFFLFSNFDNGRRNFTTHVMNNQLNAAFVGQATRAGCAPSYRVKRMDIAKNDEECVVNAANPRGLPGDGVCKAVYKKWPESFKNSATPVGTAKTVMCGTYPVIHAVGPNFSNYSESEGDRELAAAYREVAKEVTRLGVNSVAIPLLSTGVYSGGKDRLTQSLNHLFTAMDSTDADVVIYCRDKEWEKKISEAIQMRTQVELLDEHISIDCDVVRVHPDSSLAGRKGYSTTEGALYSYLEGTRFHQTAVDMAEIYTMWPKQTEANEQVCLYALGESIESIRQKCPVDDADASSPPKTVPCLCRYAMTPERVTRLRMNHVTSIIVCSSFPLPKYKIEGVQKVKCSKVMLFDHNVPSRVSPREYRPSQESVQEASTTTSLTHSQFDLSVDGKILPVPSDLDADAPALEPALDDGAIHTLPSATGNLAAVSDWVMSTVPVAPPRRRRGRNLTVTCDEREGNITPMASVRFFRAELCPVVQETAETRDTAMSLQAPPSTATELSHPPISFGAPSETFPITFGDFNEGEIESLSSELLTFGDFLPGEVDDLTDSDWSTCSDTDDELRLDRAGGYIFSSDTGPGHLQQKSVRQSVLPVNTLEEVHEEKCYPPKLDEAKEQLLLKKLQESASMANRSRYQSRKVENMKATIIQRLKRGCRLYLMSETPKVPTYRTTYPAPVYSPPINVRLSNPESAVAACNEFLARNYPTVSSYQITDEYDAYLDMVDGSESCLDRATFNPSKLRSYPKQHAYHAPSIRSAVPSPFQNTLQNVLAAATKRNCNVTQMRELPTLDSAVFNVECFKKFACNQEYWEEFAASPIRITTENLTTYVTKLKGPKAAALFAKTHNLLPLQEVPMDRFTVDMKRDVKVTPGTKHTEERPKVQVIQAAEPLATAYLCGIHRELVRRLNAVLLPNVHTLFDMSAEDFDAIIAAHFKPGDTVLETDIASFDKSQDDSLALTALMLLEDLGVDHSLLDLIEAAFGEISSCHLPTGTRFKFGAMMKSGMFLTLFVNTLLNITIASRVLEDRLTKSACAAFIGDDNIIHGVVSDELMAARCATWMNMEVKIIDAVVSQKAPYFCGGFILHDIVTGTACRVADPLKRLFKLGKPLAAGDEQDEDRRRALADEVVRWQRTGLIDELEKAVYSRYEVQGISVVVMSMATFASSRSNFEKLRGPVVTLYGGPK
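Recombinant nsP2pro (150 nM) was preincubated with compound 15 min at room temperature in 10 mM Tris-HCl pH 8.0, 0.01% Tween 20. Peptide 2 FRET substrate (2.5 uM) was then added and fluorescence read after 1 h. Seven-point series, up to 25 uM.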
Starred values were filed as active, the others as inactive; [ ] = dose if it differs, or a comment. On the % scale 0 is the no-effect control and ±100 the full control effect; potency means the concentration at half of the fitted maximal effect.

CN(C)Cc1nnc(C2CC(NC(=O)c3cc(-c4cccn4C)n[nH]3)C2)n1C (centres undefined) was read as nsP2pro inh 0.5µM*.
O=C1CN(Cc2ccc(Cl)cc2)CCN1c1ccc(Cl)nn1 was read as nsP2pro inh 4%[39.2 µM].
O=C(Cc1ccc(Cl)c(Cl)c1)Nc1ccc([S+](=O)([O-])Nc2ncn[nH]2)cc1 was read as nsP2pro inh 1%.
`CC(=O)Nc1sc2c(c1-c1cc3ccccc3s1)CCNC2` gave nsP2pro inh 3%.
`Cc1cc(NS(=O)(=O)c2ccc(NC(=O)Cc3ccc(C)c(F)c3)cc2)no1` gave nsP2pro inh 3%.
Screening COCCn1c(C)cnc1CCNS(=O)(=O)c1c(C)nn(C)c1C returned nsP2pro inh 10µM*.
For O=C(Nc1ccc(S(=O)(=O)Nc2nccs2)cc1)c1ccc2ccccc2c1 the results were nsP2pro inh inactive.
Screening NC(=O)c1cccc(-c2cc(O)cc(OC(=O)NC3CCCCC3)c2)c1 returned nsP2pro inh -2%[10 µM].
`O=C(NCc1c[nH]c2ncccc12)c1ccccc1Cl` gave nsP2pro inh 4%[39.2 µM].
CC(C)(C)OC(=O)N1CCN(c2ccc(NCc3cnc(-c4ccc(C#N)cc4)o3)cc2)CC1 was read as nsP2pro inh 0%.
Screening O=[N+]([O-])c1cc(Cl)ccc1S(=O)(=O)N1CCN(Cc2ccccc2)CC1 returned nsP2pro inh -7%.
Cc1cc(-c2nnc3n2CCCCC3)c(C)n1-c1ccc(Cl)c(Cl)c1 was read as nsP2pro inh -2%.
`Cc1c(C(=O)OCC2CCCCC2)[nH]c2c1C(=O)CC(c1ccc(F)cc1)C2` (centres undefined) gave nsP2pro inh -24%.
For CCOc1ccc(C(=O)Nc2ccc(-c3nnc4n3CCCCC4)cc2)cc1OCC the results were nsP2pro inh 10µM*.
Screening FC(F)(F)c1cccc(N2CCN(C(=S)Nc3ncnc4ccccc34)CC2)c1 returned nsP2pro inh 5%.
O=C(NCc1ccncc1)c1nc2c(o1)CCN(CCCc1ccccc1)CC2 was read as nsP2pro inh 14µM*.
For CC(C)C[C@H]1C(=O)N2CCC[C@H]2[C@]2(O)O[C@](NC(=O)[C@@H]3C[C@@H]4c5cccc6[nH]cc(c56)C[C@H]4N(C)C3)(C(C)C)C(=O)N12 the results were nsP2pro inh -12%.
Screening CCOc1ccc(NC(=O)c2cnc(N3CCCCC3)c3ccccc23)cc1 returned nsP2pro inh 2%.
Cc1ccccc1C1=CCN(C)CC1 was read as nsP2pro inh -4%.
`FC(F)(F)c1cc(-c2ccc(CNc3nc(-c4ccccc4C(F)(F)F)nc4ccsc34)cc2)ccn1` gave nsP2pro inh inactive.
O=C(NCC1CC1)c1nc2c(o1)CCN(CCCc1ccccc1)CC2 was read as nsP2pro inh 10µM*.
Screening Cc1ccc(-c2nc(CN3CCCC3=O)no2)cc1 returned nsP2pro inh -3%.
Screening Oc1ccccc1-c1cc(C2=CCOCC2)c2cncn2c1 returned nsP2pro inh -5%[39.2 µM].
For Cc1scc2c1C(=O)NS2(=O)=O the results were nsP2pro inh inactive.
Cc1ccc(CN(Cc2ccco2)C(=O)c2ccc(Cl)cc2Cl)cc1 was read as nsP2pro inh 32%.
Screening CC1(C)C(/C=C/C=C/C=C/C=C2/N(CCCCS(=O)(=O)O)c3ccc4ccccc4c3C2(C)C)=[N+](CCCCS(=O)(=O)[O-])c2ccc3ccccc3c21 returned nsP2pro inh -4%.
Screening CC(Cc1ccncc1)Nc1nccc(-c2cnn(-c3ccccc3)c2)n1 (centres undefined) returned nsP2pro inh inactive.
For Cc1c(P(=O)(c2ccccc2)c2ccccc2)c2ccccc2n1C the results were nsP2pro inh 11µM*.
For COc1ccc(NC(=O)C2=C(C)Nc3ncnn3C2c2ccc(C)o2)cc1 (centres undefined) the results were nsP2pro inh -14%.
`Cc1c(P(=S)(c2ccccc2)c2ccccc2)c2ccccc2n1Cc1ccccc1` gave nsP2pro inh inactive.
`Cc1csc(NC(=O)c2nc3c(o2)CCN(Cc2ccccc2F)CC3)n1` gave nsP2pro inh 13µM*.
For O=C(O)c1cccc(-c2noc(-c3ccccc3Cl)n2)c1 the results were nsP2pro inh 3%.
CCOC(=O)C1=CN(CC(=O)Nc2ccccc2C(F)(F)F)S(=O)(=O)N=C1C was read as nsP2pro inh -7%.
For Cc1cc(-c2cc(O)ccc2Cl)cc2nnc(Nc3ccc(OCCN4CCCC4)cc3)nc12 the results were nsP2pro inh 52%.
Screening CC(C)(C)CC(=O)NC[C@H]1OC[C@@H](NC2CCCC2)[C@@H]1O returned nsP2pro inh inactive.
For COCC(=O)N1c2nc(C(C)C)nn2C2(CCCCC2)[C@@H]2CCCC[C@@H]21 the results were nsP2pro inh 11µM*.
For CCC(=O)NC[C@@H]1C[C@H]1c1cccc2c1CCO2 the results were nsP2pro inh -10%.
CN1CCN(c2ccc(NC(=O)CN(C)Cc3c(O)ccc4ccccc34)cc2)CC1 was read as nsP2pro inh 13µM*.
Screening COc1ccc(F)cc1-c1nc2ccc(-c3ccc(OC)c(OC)c3OC)cc2o1 returned nsP2pro inh 0%.
For N#Cc1ccnc(N2C(=O)CC[C@H]2C(=O)N(c2cncc(F)c2)[C@@H](C(=O)NC2CC(F)(F)C2)c2ccccc2Cl)c1 the results were nsP2pro inh -9%.
For O=C(Nc1ccc(Cl)cc1)c1ccc2c(c1)N(Cc1ccccc1)CCS2 the results were nsP2pro inh -5%.
`NCCCC[C@H](NC(=O)[C@@H]1CCCN1C(=O)[C@@H]1CSSC[C@H](N)C(=O)N[C@@H](Cc2ccccc2)C(=O)N[C@@H](Cc2ccccc2)C(=O)N[C@@H](CCC(N)=O)C(=O)N[C@@H](CC(N)=O)C(=O)N1)C(=O)NCC(N)=O` gave nsP2pro inh -12%.
Screening Cc1csc(NC(=O)c2ccc(COc3cccc(Cl)c3)o2)n1 returned nsP2pro inh 0%.
CC(C)=CCN1Cc2ccccc2NC(=O)C12CCNC2 (centres undefined) was read as nsP2pro inh 10µM*.
Cc1ccnc(NC(=S)N[C@H]2CCN(c3cccc(C(F)(F)F)c3)C2)c1 was read as nsP2pro inh inactive.
Screening COc1ccccc1NC(=O)C1=C(C)Nc2ncnn2C1c1ccccc1C(=O)O (centres undefined) returned nsP2pro inh -15%.
Screening COC(=O)N1CCCCC1C(=O)N1CCC2(CC1)c1nc[nH]c1CCN2C (centres undefined) returned nsP2pro inh -11%.
COc1cc(O)c(C(CC(=O)N2CCCC(C(=O)c3ccccc3)C2)c2ccc3c(c2)OCO3)c(OC)c1 (centres undefined) was read as nsP2pro inh -4%[39.2 µM].
